8 molecules from PubChem BioAssay AID1917 (Vanderbilt High Throughput Screening Facility, 2009) can be followed below.

The campaign covered roughly 3,000 compounds. About 1,600 (53%) were called active. Another 10% or so got no clear call; they are omitted. So high a share suggests a set chosen from earlier hits. Only a sample is shown. Values without a mark were called inactive.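 The calls were made as follows: active = Flux at 10 µM at least 3 SD below or above vehicle control mean in one or both replicates; inconclusive = no clear call, values can overlap the other calls; inactive = the rest.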

The target of this test is ATP-sensitive inward rectifier potassium channel 1 (Homo sapiens) (UniProt P48048). The experiment in a line: ROMK channel modulator hit retest, confirmation, cell-based, thallium flux, duplicate, resupplied hits (AID 1917). The settings on record: fluorescence ratio, at 10 µM, stronger effect = lower value.
ATP-sensitive inward rectifier potassium channel 1 (Homo sapiens), sequence (P48048 whole entry, looked up): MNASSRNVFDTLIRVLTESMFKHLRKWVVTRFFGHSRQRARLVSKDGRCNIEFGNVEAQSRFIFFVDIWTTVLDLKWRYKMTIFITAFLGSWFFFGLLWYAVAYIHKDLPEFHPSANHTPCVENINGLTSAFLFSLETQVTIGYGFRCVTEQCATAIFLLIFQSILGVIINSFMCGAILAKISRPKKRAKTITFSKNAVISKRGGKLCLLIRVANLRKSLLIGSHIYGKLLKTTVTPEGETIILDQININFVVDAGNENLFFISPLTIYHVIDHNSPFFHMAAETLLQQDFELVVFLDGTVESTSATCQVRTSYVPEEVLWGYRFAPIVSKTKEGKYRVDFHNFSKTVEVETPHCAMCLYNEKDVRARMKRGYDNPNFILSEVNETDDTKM
Take `Cc1nc2ccccn2c1P(=S)(N1CCCCC1)N1CCCCC1`: the normalized thallium flux (F/F0 slope) is 0.0668 (active).

Regarding `Cc1cc(C=C2C(=O)NC(=O)NC2=O)c(C)n1-c1ccncc1`, the normalized thallium flux (F/F0 slope) was 0.0636 (active).

In the case of `CCCCCCCCCCCCn1ccc(=N)cc1`, the normalized thallium flux (F/F0 slope) is 0.0386 (active).

Regarding `CC1(C)Cc2c(C#N)c(N3CCNCC3)nc(-c3ccco3)c2CS1`, the normalized thallium flux (F/F0 slope) is 0.0568 (active).

Regarding `COc1ccccc1N=Nc1c(O)[nH]c(=S)[nH]c1=O`, the normalized thallium flux (F/F0 slope) was 0.0657 (active).

On to `Clc1ccc2nc3c(c(-c4ccccc4)c2c1)CNCC3`, for which the normalized thallium flux (F/F0 slope) was 0.0588 (active).

Regarding `N#Cc1ccc(Cn2cc(C(=O)c3ccco3)c3ccccc32)cc1`, the normalized thallium flux (F/F0 slope) is 0.0753.

On to `NC(=O)Nc1cccc(C(F)(F)F)c1`, for which the normalized thallium flux (F/F0 slope) was 0.0825.
